Source: PubChem
Compounds with a hit are over-represented: about 10% of the library has one in this group of screens.
JMJD2A Tudor inh: qHTS Assay for Inhibitors of JMJD2A-Tudor Domain; 390,000 compounds, 4.4% hits; Potency, µM (top dose mostly 114 µM), without a hit: top-dose activity change, negative = inhibition, usual class: inhibitors; AID 504339, 2011; AlphaScreen JMJD2A-Tudor / H3K4me3 peptide binding; further: on the % scale 0 is the no-effect control and ±100 the full control effect; nearly all actives have a fitted effect of over 50% in size
L3MBTL1 block: qHTS Assay for the Inhibitors of L3MBTL1. Lethal(3)malignant brain tumor-like protein 1 (Homo sapiens), Q9Y468. AlphaScreen L3MBTL1–H3K9me1 peptide binding. Potency, µM (doses to about 57.1 µM), inactives show at the highest dose activity, negative = inhibition, hits mostly inhibitors. 230,000 compounds, 0.66% hits. AID 485360, 2010; further: on the % scale 0 is the no-effect control and ±100 the full control effect; nearly all actives have a fitted effect of over 60% in size
Target sequence (Q9Y468 whole entry, looked up): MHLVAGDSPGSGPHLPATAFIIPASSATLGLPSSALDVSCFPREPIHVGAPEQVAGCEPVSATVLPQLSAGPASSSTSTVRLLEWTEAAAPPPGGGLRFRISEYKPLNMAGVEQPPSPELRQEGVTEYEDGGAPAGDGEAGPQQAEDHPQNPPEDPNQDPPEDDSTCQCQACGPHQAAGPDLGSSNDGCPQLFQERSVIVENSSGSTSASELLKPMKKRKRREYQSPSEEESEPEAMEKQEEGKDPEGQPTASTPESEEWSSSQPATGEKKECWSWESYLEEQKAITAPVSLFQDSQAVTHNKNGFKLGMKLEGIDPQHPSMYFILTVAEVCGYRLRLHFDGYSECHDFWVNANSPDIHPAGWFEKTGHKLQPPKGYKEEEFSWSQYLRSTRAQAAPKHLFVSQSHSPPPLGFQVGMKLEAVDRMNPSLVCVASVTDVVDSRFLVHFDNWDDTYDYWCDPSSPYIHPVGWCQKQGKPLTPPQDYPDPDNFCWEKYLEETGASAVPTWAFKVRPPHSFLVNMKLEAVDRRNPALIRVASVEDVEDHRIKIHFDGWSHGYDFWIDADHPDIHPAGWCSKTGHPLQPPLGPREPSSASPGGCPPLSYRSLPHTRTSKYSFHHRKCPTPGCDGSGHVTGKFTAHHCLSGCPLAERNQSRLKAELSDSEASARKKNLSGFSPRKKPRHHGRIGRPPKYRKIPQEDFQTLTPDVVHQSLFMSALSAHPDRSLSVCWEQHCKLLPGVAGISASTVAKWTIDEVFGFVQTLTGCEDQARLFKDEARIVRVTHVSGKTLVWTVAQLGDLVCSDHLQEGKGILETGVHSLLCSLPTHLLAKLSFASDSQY
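AlphaScreen proximity signal between nickel-chelate acceptor and streptavidin donor beads (final 10 ug/mL) reports binding of 50 nM L3MBTL1 to 75 nM biotin-H3 K9me1 peptide; complex incubated with compounds 30 min at room temperature; cefsulodin titration as control.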
G9a inh: qHTS Assay for Inhibitors of Histone Lysine Methyltransferase G9a; 350,000 compounds, 8.8% hits; G9a H3K9 monomethylation, AlphaScreen, 2 h; Histone-lysine N-methyltransferase EHMT2 (Homo sapiens), Q96KQ7; Potency, µM (highest dose often 102 µM), inactives show top-dose activity, negative = inhibition, usual class: inhibitors; further: on the % scale 0 is the no-effect control and ±100 the full control effect; nearly all actives have a fitted effect of over 75% in size
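Methyltransferase reactions run at room temperature for 2 h (20 nM enzyme, 500 nM biotin-H3K9 peptide, 20 uM SAM) after a 15 min compound preincubation; product detected by AlphaScreen beads and anti-H3K9me1 antibody.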
GLS inh: qHTS for Inhibitors of Glutaminase (GLS). Glutaminase kidney isoform, mitochondrial (Homo sapiens), O94925. GLS enzymatic activity, qHTS titration. Potency, µM (series often up to 45.5 µM), without a hit: top-dose activity change, negative = inhibition, usual class: inhibitors. 410,000 compounds, 0.21% hits. AID 624170, 2012; further: on the % scale 0 is the no-effect control and ±100 the full control effect
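Assay buffer: 45 mM KH2PO4 pH 8.2, 0.02% Tween-20. hKGA acts on L-glutamine (1 mM solution added); product glutamate is reported by an oxidase/peroxidase Amplex Red coupling, with fluorescence taken at baseline and 30 min.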
HP1b chromo inh: HTS for Inhibitors of HP1-beta Chromodomain Interactions with Methylated Histone Tails | AlphaScreen HP1-beta / biotin-H3K9me3 peptide binding | Potency, µM (doses to about 114 µM), for inactives: top-dose activity change, negative = inhibition, usual class: inhibitors | 390,000 compounds, 0.56% hits | AID 540317, 2011; further: nearly all actives have a fitted effect of over 70% in size
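AlphaScreen: HP1-beta (50 nM) preformed 30 min with biotin-H3(1-18)K9me3 peptide (50 nM) in PBS pH 7.4, 0.01% Tween-20. Compound added for 30 min at RT, then streptavidin donor/nickel chelate acceptor beads (10 ug/mL) for 30 min.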
BAZ2B block: qHTS Assay for Inhibitors of BAZ2B. AlphaScreen BAZ2B-H3K14Ac peptide displacement. Potency, µM (top dose mostly 114 µM), for the others: at the highest dose activity change, negative = inhibition, actives largely listed as inhibitors. 360,000 compounds, 4.4% hits; further: on the % scale 0 is the no-effect control and ±100 the full control effect; nearly all actives have a fitted effect of over 60% in size
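AlphaScreen displacement of biotin-H3(5-23)K14Ac peptide (50 nM final) from BAZ2B (50 nM final) in PBS pH 7.4, 0.01% Tween-20; complex preformed 30 min RT, then compounds (top 110 uM) 30 min RT, beads 20 min dark.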
Active calls of the source: *; ? = inconclusive; · = no result shown; [ ] = dose if it differs, or a comment. The call rests on the fitted dose curve; in most records, active means well fitted curve in the direction sought with a large enough effect; inconclusive means small, poorly fitted or top-dose-only effect, or another doubt; inactive means no such curve, though single readings can be large; an effect the other way counts as inactive or inconclusive. Potency means the concentration at half of the fitted maximal effect.

SMILES | JMJD2A Tudor inh | L3MBTL1 block | G9a inh | GLS inh | HP1b chromo inh | BAZ2B block
Cc1ccc(C2(c3ccc(C)cc3)CC2C(=O)Nc2ccc([N+](=O)[O-])cc2O)cc1 (stereo not given) | ? | -24% | 25µM* | 1% | -32% | ?
CN(CC(=O)NCc1ccc(F)cc1)S(=O)(=O)c1ccc2[nH]c3c(c2c1)CCCC3 | ? | · | 16µM* | 11% | -2% | 40µM*
Cc1ccccc1C(=O)Nc1ccc(OCc2cc(=O)n3cccc(C)c3n2)cc1 | -23% | · | -2%[59 µM] | 3% | 21%[57 µM] | 8%
Cc1ccc(COc2ccc(-c3cc(C(F)(F)F)n4nc(C)cc4n3)cc2)cc1 | 2% | · | -19%[59 µM] | -8% | 37% | -20%
CC1=C(O)C(=O)C(C2=C(O)C(=O)C(C)=C(O)C2=O)=C(O)C1=O | 0.71µM* | · | · | ? | ? | ·
CCOc1ccc(-n2cc(-c3ccccc3)c3c(NCCc4ccccc4)ncnc32)cc1 | -28% | · | -9%[59 µM] | 1% | 33% | ?
COc1ccccc1NC(=O)CN1CCN(CC(=O)Nc2cc(NC(C)=O)ccc2OC)CC1 | -5% | 6% | 40µM* | 7% | 47% | 6%
Cc1ccc(-c2ccc(C(=O)NCc3ccc(Cl)cc3)o2)c2ccccc12 | ? | -3% | 14µM* | 4% | -23% | ?
Cc1cc2c(s1)c1cnn(Cc3cccc(Cl)c3)c(=O)c1n2C | -32% | · | · | · | · | ·
O=C(OCc1ccco1)c1ccc2c(c1)N(Cc1ccc([N+](=O)[O-])cc1)C(=O)c1ccccc1S2 | -27% | · | -34%[59 µM] | 10% | 6%[57 µM] | -28%
Cc1ccc(S(=O)(=O)C2CCN(c3nc(-c4cccs4)nc4ccccc34)CC2)cc1 | -24% | · | · | · | 18% | ·
COC(=O)CSc1nc(N)c(NC(=O)c2ccc(OC)c(OC)c2)c(=O)[nH]1 | -15% | 8% | ? | 26% | 26% | 3%
O=C(NCCN1CCOCC1)c1cc([N+](=O)[O-])ccc1Cl | 0% | 0% | 56µM* | 7% | 58% | ?
CCOC(=O)c1ccc(CN(Cc2ccc(F)cc2)S(=O)(=O)c2cc(C(=O)Nc3cccc(C(F)(F)F)c3)ccc2F)cc1 | -17% | · | 0%[59 µM] | -4% | 17% | -5%
O=C(Nc1ccc(Cl)cc1)C1CCN(c2nc3ccccc3nc2C(F)(F)F)CC1 | -4% | · | 11%[59 µM] | -2% | 13% | -1%
O=[N+]([O-])c1ccccc1/C=C\C=N\N1CCN(c2ccccc2)CC1 | 10µM* | ? | 11µM* | 12% | ? | 4µM*
O=C1/C(=C/c2cccc(Cl)c2)SC(=S)N1CCC(=O)N1CCCCC1CCO (stereo not given) | -11% | · | · | 11% | 22% | 28µM*
CCN1C(=O)/C(=C/C=C2/SCCN2C)SC1=S | 9%[11.4 µM] | -8% | 8.9µM* | 1% | -11% | -19%[57.1 µM]
COc1ccc(CNCc2ccc3ccccc3c2)c(OC)c1 | 35µM* | 1% | 11µM* | 1% | ? | ?
CCC(=O)N1CCc2cc(Br)cc(S(=O)(=O)NCCc3ccccc3Cl)c21 | -2% | · | 0%[59 µM] | 2% | 33% | 1%
CC1=CC(C)(C)NC(=S)N1c1ccccc1C | -28% | · | 3%[59 µM] | -18% | -10% | ?
Nc1ccc(C(=O)N/N=C\c2cc(N=Nc3cccc4ccccc34)ccc2O)cc1 | ? | -17% | -7%[0.501 µM] | 1% | ? | 45µM*
CN(C)S(=O)(=O)N(Cc1ccc(Br)cc1)c1ccccc1 | 58% | 34% | 23%[12.7 µM] | -3% | 116% | 115%
O=C(CCc1ccc(Oc2cc([N+](=O)[O-])cc([N+](=O)[O-])c2)cc1)N1CCCCCC1 | 40µM* | ? | ? | 5% | ? | 25µM*
CCc1ccc2c(c1)c(N=NC1=NC(=O)CS1)c(O)n2C | -33% | -5% | 13µM* | 16% | -9% | ?
SMILES | JMJD2A Tudor inh | L3MBTL1 block | G9a inh | GLS inh | HP1b chromo inh | BAZ2B block
CN(C)c1ccc(NC(=O)COC(=O)Cn2nnc3ccccc32)cc1 | -27% | ? | 40µM* | 39% | -6% | -36%
CC(C)CCNC(=O)CN1C(=O)c2cccnc2Oc2ccccc21 | -14% | · | 8%[59 µM] | 1% | 4% | 5%
CC(C)C[C@@H](CNCC(=O)[C@H](Cc1c[nH]c2ccccc12)NC(=O)c1[nH]cnc1C(=O)N[C@@H](C)CN)NC(=O)c1nc[nH]c1C(=O)N[C@@H](Cc1ccccc1)C(=O)O | ? | · | · | ? | 39% | ·
CCc1cccc2sc(N3CCN(C(=O)C4CC4)CC3)nc12 | -3% | · | 4%[59 µM] | 9% | 47% | 10%
O=C(NC(=S)Nc1ccccc1Br)c1ccc2c(c1)OCO2 | -8% | · | 0% | 1% | 12% | -18%
COCCN1Cc2cccc(C(=O)NCC3CCN(CC(C)C)C3)c2C1=O (stereo not given) | -4% | · | ? | 3% | 43% | 13%
COc1ccc(Cl)cc1NC(=O)CSc1cn(CC(=O)N2CCCCC2)c2ccccc12 | -24% | · | ? | 5% | 8% | -14%
Oc1c(Cl)cc(CN2CCCCC2)c2cccnc12 | · | · | -10%[2.33 µM] | · | · | 3.5µM*
Clc1ccccc1-c1ccc2ncnc(NC3CCNCC3)c2c1 | · | · | 0%[0.501 µM] | · | · | ·
Cc1c(Cl)cccc1NC(=O)c1oc2ccc(S(=O)(=O)N3CCCCCC3)cc2c1C | -13% | · | -4%[59 µM] | -2% | 11% | 5%
COc1ccc(N2CCN(CCCNC(=O)C3CCCN(S(=O)(=O)c4cnc[nH]4)C3)CC2)cc1 (stereo not given) | ? | -10% | 50µM* | 28% | 38% | 6%
NS(=O)(=O)c1ccc(N/N=C/c2cn(-c3ccccc3)nc2-c2cccs2)cc1 | ? | -6% | 10µM* | 2% | -3% | 3%
O=C(NC(=S)NNC(=O)c1ccccc1O)c1cccc([N+](=O)[O-])c1 | 79µM* | · | 52%[2.33 µM] | 21% | -18% | 45µM*
C/C(CCC(=O)OC[C@H]1O[C@H](C#Cc2ccccc2)C=C[C@@H]1Oc1ccc(C)cc1)=N\O[C@@H](C)CN1CCCCc2nc(C)c(C)cc21 | · | -11% | 35µM* | · | · | -37%
CCCN(C(=O)c1noc2c1COc1ccc(C)cc1-2)c1ccc(Cl)c(Cl)c1 | 5% | · | 17%[59 µM] | 6% | 67% | -15%
CCOc1ccc(-c2c(C(=O)N/N=C/C3CC=CCC3)nnn2-c2nonc2N)cc1 (stereo not given) | -21% | · | 6% | -1% | 51% | 79µM*
O=C(O)C/C(=C\c1cccc(NC(=O)c2ccccc2Cl)c1)c1nc2ccccc2s1 | 35µM* | · | 36%[12.7 µM] | 31% | -1% | 79µM*
CC(=O)Nc1ccc(NC(=O)CSc2cn(CC(=O)N(C(C)C)C(C)C)c3ccccc23)cc1 | -16% | · | -7%[59 µM] | 0% | 16% | -22%
Cc1ccccc1NC(=O)CCC(=O)N/N=C/c1ccncc1 | -18%[11.4 µM] | -7% | 7.1µM* | -12% | 62% | ?
